PubChem BioAssay (NCATS)
Several values for one entry are separate records, joined by “and”; a condition that tells them apart may be missing. Equal entries are not always repeated. Records with an inconclusive call do not appear. Activity calls are given as the source filed them. Calls come from the whole dose curve; as a rule, active = well fitted curve in the direction sought with a large enough effect; inconclusive = small, poorly fitted or top-dose-only effect, or another doubt; inactive = no such curve, though single readings can be large; an effect the other way counts as inactive or inconclusive.

How the values were obtained:
MKL-1 = test: qHTS assay to identify novel small-molecules to repurpose for Merkel cell carcinoma treatment (AID 1296009); details: MCC and control cell lines, CellTiter-Glo viability, 72 h; series mostly up to 46 µM; note: nearly all actives have a fitted effect of over 60% in size
In short: (§1)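 Dose-response viability screen; 72 hr exposure at 37 degree celsius; CellTiter-Glo added, 10 min room temperature, luminescence read; RLUs scaled between no-cell and DMSO wells.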

MKL-2 = test: as above; details: MCC and control cell lines, CellTiter-Glo viability, 72 h; series mostly up to 46 µM
In short: as §1

UISO = test: as above; details: MCC and control cell lines, CellTiter-Glo viability, 72 h; series mostly up to 46 µM
In short: as §1

WaGa = test: as above; details: MCC and control cell lines, CellTiter-Glo viability, 72 h; series mostly up to 46 µM
In short: as §1

C33A = test: Primary qHTS to identify gynecologic anti-cancer compounds using libraries of approved drugs and bioactive compounds (AID 1345084); details: Gynecologic cancer cell panel viability, ATPlite luminescence, 48 h; series mostly up to 57.5 µM; note: nearly all actives have a fitted effect of over 55% in size
In short: (§2)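 Cell viability after 48 h drug treatment, ATPlite luminescence readout; five doses.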

CAOV3 = test: as above; details: Gynecologic cancer cell panel viability, ATPlite luminescence, 48 h; series mostly up to 57.5 µM
In short: as §2

CASKI = test: as above; details: Gynecologic cancer cell panel viability, ATPlite luminescence, 48 h; series mostly up to 57.5 µM
In short: as §2

Es-2 = test: as above; details: Gynecologic cancer cell panel viability, ATPlite luminescence, 48 h; series mostly up to 57.5 µM
In short: as §2

HeLa = test: as above; details: Gynecologic cancer cell panel viability, ATPlite luminescence, 48 h; series mostly up to 57.5 µM
In short: as §2

Hek293T = test: as above; details: Gynecologic cancer cell panel viability, ATPlite luminescence, 48 h, control line for the selectivity index; series mostly up to 57.5 µM
In short: as §2

PA-1 = test: as above; details: Gynecologic cancer cell panel viability, ATPlite luminescence, 48 h; series mostly up to 57.5 µM
In short: as §2

SKOV3 = test: as above; details: Gynecologic cancer cell panel viability, ATPlite luminescence, 48 h; series mostly up to 57.5 µM
In short: as §2

Tov-21-G = test: as above; details: Gynecologic cancer cell panel viability, ATPlite luminescence, 48 h; series mostly up to 57.5 µM
In short: as §2

Tov112D = test: as above; details: Gynecologic cancer cell panel viability, ATPlite luminescence, 48 h; series mostly up to 57.5 µM
In short: as §2

astro = test: Drug repurposing screens with cells derived from glioblastoma tumor samples (AID 1345199); details: viability, ATP luminescence, 48 h; series mostly up to 45.9 µM; note: nearly all actives have a fitted effect of over 40% in size; for activity, negative = cell killing: % is set by controls: 0 for no effect and ±100 for the full control effect
In short: (§3)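 Primary testing used CD133+ neurospheres from four GBM patients, seven concentrations, 48 h exposure and ATP-based viability; confirmation added three slower-growing patient lines.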

JEG-3 = test: Primary qHTS to identify gynecologic anti-cancer compounds using libraries of approved drugs and bioactive compounds (AID 1345084); details: Gynecologic cancer cell panel viability, ATPlite luminescence, 48 h; series mostly up to 57.5 µM; note: nearly all actives have a fitted effect of over 55% in size
In short: as §2

OV90 = test: as above; details: Gynecologic cancer cell panel viability, ATPlite luminescence, 48 h; series mostly up to 57.5 µM
In short: as §2

[1] = Drug repurposing screens with cells derived from glioblastoma tumor samples (AID 1345199); details: GBM patient neurospheres viability, ATP luminescence, 48 h; note: nearly all actives have a fitted effect of over 40% in size; for activity, negative = cell killing: % is set by controls: 0 for no effect and ±100 for the full control effect
In short: as §3

[2] = qHTS assay to identify inhibitors of the type 1 interferon - major histocompatibility complex class I in skeletal muscle: Counter screen cell viability and HiBit confirmation (AID 1347412); details: iHSKM muscle cells + IFN-b, HiBiT or CellTiter-Glo, 24 h; HiBiT; note: nearly all actives have a fitted effect of over 60% in size
In short: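 HLA-B*08:01–HiBiT knock-in immortalized human myoblasts (C25cl48) stimulated with 4.0 ng/ml human IFN-beta and dosed with compound in a 12-point 1:3 titration (top final 46 uM). After 24 hrs at 37 C, HiBiT lytic luminescence or CellTiter Glo ATP read out.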

[3] = at 45.9 µM (top of the series), tumour line B
[4] = at 45.9 µM (top of the series), tumour line D
[5] = at 46.1 µM (top of the series), tumour line C
[6] = at 20 µM (top of the series), tumour line C
[7] = at 21.2 µM (top of the series), tumour line B
[8] = at 21.2 µM (top of the series), tumour line D
[9] = at 21.3 µM (top of the series), tumour line A
Potency is the fitted concentration of half-maximal effect.

Cc1cc(=O)c2c(O)c3c(O)cc(=O)c4c3c3c(cc(O)c1c23)C(C)(C)C=4O
active: Potency (C33A) 3550 nM | Potency (CAOV3) 4470 nM | Potency (CASKI) 2000 nM | Potency (Es-2) 3160 nM | Potency (HeLa) 2240 nM | Potency (Hek293T) 2000 nM | Potency (PA-1) 2820 nM | Potency (SKOV3) 3550 nM | Potency (Tov-21-G) 3160 nM | Potency (Tov112D) 2.24 µM | Potency (astro) 2.51 µM
inactive: Potency (MKL-1) | Potency (MKL-2) | Potency (UISO) | Potency (WaGa)

Nc1cccc2c1CN(C1CCC(=O)NC1=O)C2=O (stereo not given)
inactive: Potency (MKL-1) | Potency (MKL-2) | Potency (UISO) | Potency (C33A) | Potency (CAOV3) | Potency (CASKI) | Potency (Es-2) | Potency (HeLa) | Potency (Hek293T) | Potency (JEG-3) | Potency (OV90) | Potency (PA-1) | Potency (SKOV3) | Potency (Tov-21-G) | Potency (Tov112D) | activity, negative = cell killing [1, 3] -18.6% | activity, negative = cell killing [1, 4] -1.35% | activity, negative = cell killing ([1]; at 46 µM (top of the series), tumour line A) -28.8% | activity, negative = cell killing [1, 5] -29.8% | Potency (astro)

Cc1cccc(CN2CCN(C(c3ccccc3)c3ccc(Cl)cc3)CC2)c1 (stereo not given)
inactive: Potency (MKL-1) | Potency (MKL-2) | Potency (UISO) | Potency (WaGa) | Potency (C33A) | Potency (CAOV3) | Potency (CASKI) | Potency (Es-2) | Potency (HeLa) | Potency (Hek293T) | Potency (JEG-3) | Potency (PA-1) | Potency (SKOV3) | Potency (Tov-21-G) | Potency (Tov112D) | activity, negative = cell killing [1, 6] -7.92% | Potency (astro)
active: Potency ([1]; tumour line A) 5620 nM

NS(=O)(=O)c1cc(C(=O)O)c(NCc2ccco2)cc1Cl
inactive: Potency (MKL-1) | Potency (MKL-2) | Potency (UISO) | Potency (WaGa) | Potency (C33A) | Potency (CASKI) | Potency (Es-2) | Potency (HeLa) | Potency (Hek293T) | Potency (JEG-3) | Potency (OV90) | Potency (PA-1) | Potency (SKOV3) | Potency (Tov-21-G) | Potency (Tov112D) | activity, negative = cell killing [1, 3] -8.22% | activity, negative = cell killing [1, 4] -18.4% | activity, negative = cell killing [1, 5] 5.25% | Potency (astro)

CC(=O)NC[C@H]1CN(c2ccc(N3CCOCC3)c(F)c2)C(=O)O1
inactive: Potency (MKL-1) | Potency (MKL-2) | Potency (UISO) | Potency (WaGa) | Potency (C33A) | Potency (CAOV3) | Potency (CASKI) | Potency (Es-2) | Potency (HeLa) | Potency (Hek293T) | Potency (JEG-3) | Potency (OV90) | Potency (PA-1) | Potency (SKOV3) | Potency (Tov112D) | activity, negative = cell killing [1, 3] -14.6% | activity, negative = cell killing [1, 4] -26.2% | activity, negative = cell killing [1, 5] 15.8% | Potency (astro)

CCOc1cc(CC(=O)N[C@@H](CC(C)C)c2ccccc2N2CCCCC2)ccc1C(=O)O
inactive: Potency (MKL-1) | Potency (MKL-2) | Potency (UISO) | Potency (WaGa) | activity, negative = cell killing [1, 6] -12% | activity, negative = cell killing [1, 7] -4.95% | activity, negative = cell killing [1, 8] -25.3% | activity, negative = cell killing [1, 9] -13.6% | Potency (astro)

CC(C)C[C@H](NC(=O)[C@H](Cc1ccccc1)NC(=O)c1cnccn1)B(O)O
active: Potency (MKL-1) 26.6 nM | Potency (MKL-2) 6 nM | Potency (UISO) 26.6 nM | Potency (WaGa) 16.8 nM | Potency (C33A) 100 nM | Potency (HeLa) 316 nM | Potency (OV90) 44.7 nM | Potency (SKOV3) 501 nM | Potency (Tov112D) 2 µM and 2.24 µM | Potency (astro) 501 nM and 316 nM | Potency [2] 31.3 nM
inactive: Potency (JEG-3)

Nc1cc(C(Cl)=C(Cl)Cl)c(S(N)(=O)=O)cc1S(N)(=O)=O
inactive: Potency (MKL-1) | Potency (MKL-2) | Potency (UISO) | Potency (WaGa) | Potency (C33A) | Potency (CASKI) | Potency (Es-2) | Potency (HeLa) | Potency (Hek293T) | Potency (JEG-3) | Potency (OV90) | Potency (PA-1) | Potency (SKOV3) | Potency (Tov-21-G) | Potency (Tov112D) | activity, negative = cell killing [1, 6] -2.9% | activity, negative = cell killing [1, 7] -5.37% | activity, negative = cell killing [1, 8] -20.2% | activity, negative = cell killing [1, 9] -22% | activity, negative = cell killing [1, 3] -15.5% | activity, negative = cell killing [1, 4] 2.04% | activity, negative = cell killing [1, 5] 10.7% | Potency (astro)
